This is a sample that favours compounds with a hit; in the whole collection about 1.5% have one here.
PLC-beta3 inh: human PLC-beta3 inhibitors, primary screen, biochemical, fluorescence; 1-phosphatidylinositol 4,5-bisphosphate phosphodiesterase beta-3 (Homo sapiens), Q01970; Purified PLC-beta3, fluorogenic substrate; inhibition, % at 12.2 µM; actives 0.18% (n = 370,000); AID 720704, 2013; in the data active = inhibition above about 11%;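 note: 0% = median of compound wells on plate and 100% = full blocker control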
PLCg1 inh: PLC-gamma1 enzyme inhibitors, primary screen, biochemical, fluorescence, purified enzyme; inhibition, % at 12.2 µM; actives 0.84% (n = 370,000); fluorogenic substrate; AID 720700, 2013; 1-phosphatidylinositol 4,5-bisphosphate phosphodiesterase gamma-1 (Homo sapiens), P19174
DAGLB inh: DAGLB lipase inhibitors, primary screen, biochemical, fluorescence, HTS. Diacylglycerol lipase-beta (Homo sapiens), Q8NCG7. AID 504411, 2011. HEK293T DAGLB membrane lysate, EnzChek fluorogenic substrate. inhibition, % at 5.17 µM. actives 0.059% (n = 340,000); in the data active = inhibition above about 34%;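 note: 0% = enzyme with vehicle and 100% = wells lacking enzyme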
HGIII-sPLA2 inh: human group III sPLA2 inhibitors, primary screen, biochemical, QFRET, BODIPY PC-A2 liposome substrate; Group 3 secretory phospholipase A2 (Homo sapiens), Q9NZ20; QFRET BODIPY PC-A2 liposome hydrolysis, fluorescence; inhibition, % at 12.2 µM; actives 0.56% (n = 370,000); AID 743126, 2013;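 active = inhibition above mean plus 3 SD of compounds lying within the high and low control bounds, cut at about 19% in these data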;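 note: 0% = median of test compound wells and 100% = no enzyme DMSO wells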
Target sequence (Q9NZ20 whole entry, looked up): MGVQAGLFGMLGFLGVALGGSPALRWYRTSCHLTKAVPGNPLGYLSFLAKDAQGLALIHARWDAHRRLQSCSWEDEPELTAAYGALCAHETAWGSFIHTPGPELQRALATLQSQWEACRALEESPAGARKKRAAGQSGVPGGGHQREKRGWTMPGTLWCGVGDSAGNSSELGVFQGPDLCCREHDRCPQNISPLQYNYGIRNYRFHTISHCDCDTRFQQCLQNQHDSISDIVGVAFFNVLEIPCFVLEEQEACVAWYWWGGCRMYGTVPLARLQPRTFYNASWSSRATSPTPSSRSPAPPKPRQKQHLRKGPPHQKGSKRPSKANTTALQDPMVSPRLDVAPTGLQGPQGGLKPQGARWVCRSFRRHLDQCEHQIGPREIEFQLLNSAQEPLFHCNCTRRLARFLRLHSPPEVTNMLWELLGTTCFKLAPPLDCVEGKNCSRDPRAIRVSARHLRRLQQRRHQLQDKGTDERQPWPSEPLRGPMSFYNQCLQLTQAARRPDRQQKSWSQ
DAGLB inh conf: DAGLB lipase inhibitors, retest, confirmation, biochemical, fluorescence, HEK293T membranes. shares compounds with DAGLB inh. HEK293T DAGLB membrane lysate, EnzChek fluorogenic substrate. actives 73% (n = 190). AID 504445, 2011. inhibition, % at 5.17 µM;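 active = mean inhibition over triplicate wells above a set limit taken from the primary lipase screen, cut at about 34% in these data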;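 note: 0% = DAGLB with DMSO and 100% = wells lacking DAGLB enzyme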
PLCg1 ctr: PLC-gamma1 enzyme inhibitors, counter-screen for PLC-beta3 inhibitor project, biochemical, fluorescence; inhibition, % at 12.3 µM; actives 3.1% (n = 3,300); purified PLC-gamma1, fluorogenic substrate; AID 743258, 2014; shares compounds with PLCg1 inh
PLCbeta3 conf: PLC-beta3 inhibitor confirmation, biochemical, fluorescence, purified enzyme; shares compounds with PLCg1 inh; fluorogenic substrate fluorescence; inhibition, % at 12.3 µM; actives 1% (n = 3,300); AID 743261, 2014; in the data active = inhibition above about 11%
The depositor's hits bear a star; . = not tested or not shown. Cut-off read from the data, not from the text of the source, unless noted: active = inhibition above about 9.5%; inactive = the rest.

SMILES	PLC-beta3 inh	PLCg1 inh	DAGLB inh	HGIII-sPLA2 inh	PLCg1 ctr	PLCbeta3 conf	others
NP(=O)(OCCCCc1ccccc1)Oc1ccccc1Cl (stereo not drawn)	0	-3	39*	-3	.	.	DAGLB inh conf=40*
COC(=O)C12OCC34C(CC5C(C)=C(O)C(=O)CC5(C)C3C(O)C1O)OC(=O)C(OC(=O)/C=C(\C)C(C)C)C24 (stereo not drawn)	8	13*	2	-9	-6	-2
COc1ccc2nc(-c3ccc(CN4CCC(n5nnc6ccccc65)CC4)cc3)c(-c3ccccc3)nc2c1	-58	-40	.	5	.	.
CCOc1cc(CNCCc2c[nH]c3ccccc23)cc(Cl)c1OCC	12*	12*	1	-9	.	.
O=C(CN1C(=O)[C@@H](Cc2c[nH]c3ccccc23)N=C(c2ccccc2)c2ccccc21)NC1CCCCC1	2	-2	.	-81	.	.
Cc1cc(N=Nc2ccccc2C)ccc1N	1	9.6*	21	11	.	.
CN1CCN(c2ccc([N+](=O)[O-])c3cccnc23)CC1	2	-1	2	-3	.	.
O=C(NC(Cc1ccccc1)P(=O)(O)Oc1ccccc1)OCc1ccccc1 (stereo not drawn)	1	4	.	-3	.	.
Cc1sc2ncn(CC(=O)N3CCC4(CC3)OCCO4)c(=O)c2c1C	3	-1	-2	3	.	.
CC[n+]1c(/C=C/C=C/c2ccc(N(C)C)cc2)sc2ccccc21	-20	-6	20	37*	.	.
CN(C)CC1CSCCC1(O)c1ccccc1Cl (stereo not drawn)	8	9.9*	0	11	-4	-1
COc1ccccc1-n1c(-c2ccoc2)nc2ccccc2c1=O	11*	8	-1	7	-3	-7
COC(=O)C1=C(c2ccc(OCc3ccccc3)c(F)c2)C[C@@H]2CC[C@H]1N2C	6	13*	4	-31	.	.
N#CC1c2ccccc2-n2nncc2CN1C(=O)c1ccc([N+](=O)[O-])o1 (stereo not drawn)	-3	-3	.	1	.	.
CCC(C)C1NC(=O)C(NC(=O)C(CC(C)C)N(C)C(=O)C2CCCN2C(=O)C(C)O)C(C)OC(=O)C(Cc2ccc(OC)cc2)N(C)C(=O)C2CCCN2C(=O)C(CC(C)C)NC(=O)[C@H](C)C(=O)[C@H](C(C)C)OC(=O)CC1O (stereo partly drawn)	7	18*	-8	-20	-4	0
CC(=O)c1ccc2c(c1)C1C(Cl)C(Sc3ccccc3[N+](=O)[O-])CC1C(C(=O)O)N2 (stereo not drawn)	-4	1	36*	-7	.	.	DAGLB inh conf=31
CN(C)CC#CCC(O)(c1ccccc1)C1CCCC1 (stereo not drawn)	13*	6	-1	-23	-8	-3
O=C1CN=C(c2ccccc2)c2c(sc3c2CCCC3)N1	-8	11*	3	11	9	-2
Cc1ccc2nc(-c3ccc(CN4CCC(n5nnc6ccccc65)CC4)cc3)c(-c3ccccc3)nc2c1	-76	-61	.	-5	.	.
O=c1c2ccccc2nc(-c2ccoc2)n1-c1ccccc1Cl	2	3	-3	1	.	.
CO[C@H]([C@H](C)/C=C/N(C)C=O)[C@@H](C)C(=O)CC[C@H](C)[C@H](O)[C@H](C)[C@H]1OC(=O)/C=C/C(C)=C/[C@H](O)[C@H](OC)C[C@@H]2C=CC[C@@H](C[C@H](OC)[C@@H](CO)[C@@H](OC)C[C@@H](OC)[C@@H]1C)O2	3	2	.	-12	.	.
COc1ccccc1OCCCn1cc(C(=O)C2CC2)c2ccccc21	-8	-1	-6	-13	.	.
c1cncc(-c2ccc3n2Cc2cnnn2-c2ccccc2-3)c1	-409	-339	.	0	.	.
CCn1nc(/C=C/c2ccccc2)nc2c(=O)n(C)c(=O)nc1-2	-9	43*	.	-3	.	.
O=[N+]([O-])c1cc(S(=O)(=O)c2ccc(O)c([N+](=O)[O-])c2)ccc1O	8	35*	2	-7	.	.
SMILES	PLC-beta3 inh	PLCg1 inh	DAGLB inh	HGIII-sPLA2 inh	PLCg1 ctr	PLCbeta3 conf	others
CC(C)C(=O)N1CCN(CCN=Cc2c(O)n(C)c(=O)n(C)c2=O)CC1	4	11*	-4	10	-1	0
Cc1cccc(CS(=O)(=O)Cc2ccc(C(=O)N3CCC4(CC3)OCCO4)o2)c1	11*	14*	2	-1	-6	-3
COc1ccccc1OCCCn1cc(C(C)=O)c2ccccc21	-3	13*	0	4	-4	-8
COc1cc(C(c2c(C)[nH]n(-c3ccccc3)c2=O)c2c(C)[nH]n(-c3ccccc3)c2=O)cc(OC)c1OC	-24	22*	11	-2	2	0
O=C1CC(=O)N(Cc2ccccc2)C(=O)N1	2	16*	6	-6	-2	-2
O=C1CN=C(c2cccs2)c2c(sc3c2CCCC3)N1	-5	1	3	2	.	.
N#CCC[C@H]1CC[C@]2(CCCN(Cc3ccccn3)C2)O1	1	-1	.	2	.	.
CCC(=O)N1CCN(CCN=Cc2c(O)n(C)c(=O)n(C)c2=O)CC1	-1	-3	-2	3	.	.
Nc1ccc(N=Nc2ccccc2)cc1	-3	1	14	8	.	.
O=[N+]([O-])c1cccc(O)c1	3	-1	-2	1	.	.
CN1C(=O)[C@@]23C[C@]4(c5c[nH]c6ccccc56)c5ccccc5N(S(=O)(=O)c5ccccc5)[C@@H]4N2C(=O)[C@@H]1SS3	3	2	.	-12	.	.
C[C@]12CCC(=O)C=C1CC[C@@H]1C2CC[C@]2(C)C(=O)CCC12 (stereo partly drawn)	4	14*	3	5	-4	-5
CCn1nc(-c2cccs2)nc2c(=O)n(C)c(=O)nc1-2	.	.	-28	.	.	.
O=C(Cn1cnc2sc3c(c2c1=O)CCCC3)NCCC(=O)N1CCC2(CC1)OCCO2	0	9.7*	0	3	-10	-4
COc1cc(O)c2c(c1)/C=C/C[C@H](O)[C@H](O)[C@@H](O)/C=C/C[C@H](C)OC2=O	-89	-67	.	14	.	.
O=C(O)c1cccc2c1NC(C(=O)O)C1CC(Sc3ccccc3[N+](=O)[O-])C(Cl)C21 (stereo not drawn)	-2	19*	39*	8	.	.	DAGLB inh conf=13
COC(=O)C(O)(c1c(C)[nH]n(-c2ccccc2)c1=O)C(F)(F)F (stereo not drawn)	6	9	5	2	.	.

Compound activity from PubChem BioAssay.
